The other results are listed elsewhere or left out. The hit rate among all sequences tested is not known here.
B1: VH:VL chains; a variant is named by its letters at X, in order (parent)
chain 1: QVQLVQSGAEVKKPGASVKVSCKASGYTFTDYXMHWVRQAPGQGLEWMGXVNPNXXXTTYNQKFEGRVTMTTDTSTSTAYMELRSLRSDDTAVYYCARXNXLDXWGQGTTVTVSS
chain 2: DIQMTQSPSSLSASVGDRVTITCSVSSSVSSIYLHWYQQKPGKAPKLLIYSTSNLASGVPSRFSGSGSGTDFTLTISSLQPEDFATYYCQVYSGYPLTFGGGTKVEIK

Variants of: B1
Assay: yeast display scFab, FACS + sequencing
Conditions: with MET
Procedure, shortened: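 For FACS, yeast displaying a heavy-chain CDR mutant scFab library were labelled with 1 nM HGFR-Fc and anti-Myc (PBSB, 1% milk, 3 h, room temperature), and the top 50% antigen-positive cells were gated. Input and round-3 sorted populations were deep sequenced in two replicates. The binding call was positive for sequences occurring in both antigen-positive samples and negative for sequences occurring only in input.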
In the case of AEAGADVV, the antigen binding call is reported as “no binding”.
In the case of VTEGGALA, the antigen binding call is reported as “no binding”.
In the case of YRRRGSLA, the antigen binding call is reported as “binds”.
YRREGSLA was tested, and the antigen binding call was “binds”.
With YAREGSGA the antigen binding call was “no binding”.
For YTREGAVA, the antigen binding call was “no binding”.
In the case of YRRRGALA, the antigen binding call is reported as “binds”.
With VRRRGALA the antigen binding call was “binds”.
For VAEKGALA, the antigen binding call was “no binding”.
In the case of VKGRADSV, the antigen binding call is reported as “no binding”.
In the case of YRRGGALA, the antigen binding call is reported as “binds”.
With YREETSGA the antigen binding call was “no binding”.
YRRRSSLA was tested, and the antigen binding call was “binds”.
In the case of FRAGGAGA, the antigen binding call is reported as “binds”.
FKAGGSGA was tested, and the antigen binding call was “no binding”.
For FEAGDSGA, the antigen binding call was “no binding”.
For ARARGSGA, the antigen binding call was “no binding”.
In the case of FAARDSGA, the antigen binding call is reported as “no binding”.
In the case of FRAGGSGA, the antigen binding call is reported as “binds”.
With FRARGSGA the antigen binding call was “binds”.
With FRARGAGA the antigen binding call was “binds”.
In the case of DKGEGDLA, the antigen binding call is reported as “no binding”.
In the case of VEEEGSGA, the antigen binding call is reported as “no binding”.
In the case of DRRGSDAV, the antigen binding call is reported as “no binding”.
YRRGGSAV was tested, and the antigen binding call was “binds”.
YRREGSAV was tested, and the antigen binding call was “binds”.
YRRGSSAV was tested, and the antigen binding call was “binds”.
In the case of YRREGSVV, the antigen binding call is reported as “binds”.
In the case of YKREGSAV, the antigen binding call is reported as “no binding”.
In the case of VATRAVGA, the antigen binding call is reported as “no binding”.
VKGRSDAS was tested, and the antigen binding call was “no binding”.
For DTGGGDAA, the antigen binding call was “no binding”.
For FRRGSSAV, the antigen binding call was “binds”.
With VRRGSSAV the antigen binding call was “binds”.
For VRRGSDGV, the antigen binding call was “no binding”.
FTREASAV was tested, and the antigen binding call was “no binding”.
With VTTKSSAV the antigen binding call was “no binding”.
VRTEDDWY was tested, and the antigen binding call was “no binding”.
For SEEEGDVA, the antigen binding call was “no binding”.
With YTTGGDVA the antigen binding call was “no binding”.
In the case of VTAGDDGS, the antigen binding call is reported as “no binding”.
DTTGSDVF was tested, and the antigen binding call was “no binding”.
YRTRSSAV was tested, and the antigen binding call was “binds”.
For YRTRSAAV, the antigen binding call was “binds”.
YRRRGSSF was tested, and the antigen binding call was “binds”.
With YRRRGASF the antigen binding call was “binds”.
STGGNDAD was tested, and the antigen binding call was “no binding”.
With YKAGGFGA the antigen binding call was “no binding”.
With YKGKGFGA the antigen binding call was “no binding”.
For YKAGGALA, the antigen binding call was “binds”.
YKGEGDLA was tested, and the antigen binding call was “no binding”.
In the case of YKGKGSLA, the antigen binding call is reported as “binds”.
With YKGKGALA the antigen binding call was “binds”.
FAAETDVF was tested, and the antigen binding call was “no binding”.
In the case of AARADDWD, the antigen binding call is reported as “no binding”.
With DTGEDDVY the antigen binding call was “no binding”.
In the case of SAGEGSLV, the antigen binding call is reported as “no binding”.
With DRAETDVY the antigen binding call was “no binding”.
For SAAGGASD chain 1 L45S, the antigen binding call was “no binding”.
YTTKSDGV was tested, and the antigen binding call was “no binding”.
In the case of VTGTGDGA, the antigen binding call is reported as “no binding”.
For STGGDDGA, the antigen binding call was “no binding”.
For FARAAALD, the antigen binding call was “no binding”.
For YRRGGALD, the antigen binding call was “binds”.
With FRRGGSLD the antigen binding call was “binds”.
With FRRGGALD the antigen binding call was “binds”.
For DARGGSLD, the antigen binding call was “no binding”.
For YARGGDLD, the antigen binding call was “no binding”.
For FREGGALD, the antigen binding call was “binds”.
VEKEGDGA was tested, and the antigen binding call was “no binding”.
With AKAGSYGV the antigen binding call was “no binding”.
With ATGRASLD the antigen binding call was “no binding”.
FRGGGDWD was tested, and the antigen binding call was “no binding”.
FRKGGSLD was tested, and the antigen binding call was “binds”.
In the case of FRAEGSLD, the antigen binding call is reported as “binds”.
With ARRGSSLD the antigen binding call was “binds”.
In the case of FRGGGSLD, the antigen binding call is reported as “binds”.
For YTEGDDWY, the antigen binding call was “no binding”.
For SEARSDGF, the antigen binding call was “no binding”.
With DAKENDVA the antigen binding call was “no binding”.
For YTGGDDVD, the antigen binding call was “no binding”.
In the case of FRKGTALD, the antigen binding call is reported as “binds”.
With FRGKGAGA the antigen binding call was “binds”.
FRGKGSLA was tested, and the antigen binding call was “binds”.
VKEKGDLA was tested, and the antigen binding call was “no binding”.
FRTKSDLA was tested, and the antigen binding call was “no binding”.
For FRGKGSGA, the antigen binding call was “binds”.
In the case of FKGKGFGA, the antigen binding call is reported as “no binding”.
With FREKGDLA the antigen binding call was “binds”.
With FKGKGSGA the antigen binding call was “no binding”.
For DAKKNASF, the antigen binding call was “no binding”.
For VTREGAVA, the antigen binding call was “no binding”.
With YTEGDDGA the antigen binding call was “no binding”.
FRGKGAAA was tested, and the antigen binding call was “binds”.
With FRGKSAAA the antigen binding call was “binds”.
With VTGRAAWV the antigen binding call was “no binding”.
For YRRRGFWY, the antigen binding call was “no binding”.
YRAGDDVY was tested, and the antigen binding call was “no binding”.
For YRRRGDVY, the antigen binding call was “binds”.
YTERGDVY was tested, and the antigen binding call was “no binding”.
In the case of YRRRGAVY, the antigen binding call is reported as “binds”.
For STTGSASF, the antigen binding call was “no binding”.
FKGRDSGS was tested, and the antigen binding call was “no binding”.
With FKGRGSSS the antigen binding call was “binds”.
FKGRGSLS was tested, and the antigen binding call was “binds”.
In the case of VGATSVSF, the antigen binding call is reported as “no binding”.
YARADDGS was tested, and the antigen binding call was “no binding”.
In the case of VEAGDAGS, the antigen binding call is reported as “no binding”.
For DAEKGAWA, the antigen binding call was “no binding”.
For YRGRDYGV, the antigen binding call was “no binding”.
In the case of ARGRDAWV, the antigen binding call is reported as “no binding”.
With YRGRDALV the antigen binding call was “binds”.
In the case of DRGRDDVV, the antigen binding call is reported as “no binding”.
With VRTEDAWV the antigen binding call was “no binding”.
For YRTRDDVV, the antigen binding call was “binds”.
FRGRDDLV was tested, and the antigen binding call was “no binding”.
With YRTRDALV the antigen binding call was “binds”.
YRTRDAWV was tested, and the antigen binding call was “binds”.
With FRTRDFLV the antigen binding call was “no binding”.
With YRTRDDVY the antigen binding call was “no binding”.
With YARADDGD the antigen binding call was “no binding”.
In the case of YAAETDVF, the antigen binding call is reported as “no binding”.
For VKEKGDGS, the antigen binding call was “no binding”.
In the case of VKGTGFLD, the antigen binding call is reported as “no binding”.
With YRAKGSLA the antigen binding call was “binds”.
For YRAKGALA, the antigen binding call was “binds”.
For ATGANAAV, the antigen binding call was “no binding”.
For AGGRSFVF, the antigen binding call was “no binding”.
In the case of YEGRNVGV, the antigen binding call is reported as “no binding”.
VAGTGDLA was tested, and the antigen binding call was “no binding”.
DEGGTDWD was tested, and the antigen binding call was “no binding”.
YRAKGAGA was tested, and the antigen binding call was “binds”.
YRAKGYGA was tested, and the antigen binding call was “no binding”.
For YRAKGVGA, the antigen binding call was “binds”.
